Source: PubChem BioAssay (several laboratories)
Shown are actives, neighbours in structure and some others; about 5.9% of the full set was active somewhere.
AHR act = activators of human aryl hydrocarbon receptor; P35869; AHR-responsive luciferase reporter cells, luminescence; activation, % at 5 µM; actives 2.5% (n = 320,000); AID 2796; in the data active = activation above about 47%;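 also: 0% = vehicle wells and 100% = reference agonist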
Target sequence (P35869 whole entry, looked up): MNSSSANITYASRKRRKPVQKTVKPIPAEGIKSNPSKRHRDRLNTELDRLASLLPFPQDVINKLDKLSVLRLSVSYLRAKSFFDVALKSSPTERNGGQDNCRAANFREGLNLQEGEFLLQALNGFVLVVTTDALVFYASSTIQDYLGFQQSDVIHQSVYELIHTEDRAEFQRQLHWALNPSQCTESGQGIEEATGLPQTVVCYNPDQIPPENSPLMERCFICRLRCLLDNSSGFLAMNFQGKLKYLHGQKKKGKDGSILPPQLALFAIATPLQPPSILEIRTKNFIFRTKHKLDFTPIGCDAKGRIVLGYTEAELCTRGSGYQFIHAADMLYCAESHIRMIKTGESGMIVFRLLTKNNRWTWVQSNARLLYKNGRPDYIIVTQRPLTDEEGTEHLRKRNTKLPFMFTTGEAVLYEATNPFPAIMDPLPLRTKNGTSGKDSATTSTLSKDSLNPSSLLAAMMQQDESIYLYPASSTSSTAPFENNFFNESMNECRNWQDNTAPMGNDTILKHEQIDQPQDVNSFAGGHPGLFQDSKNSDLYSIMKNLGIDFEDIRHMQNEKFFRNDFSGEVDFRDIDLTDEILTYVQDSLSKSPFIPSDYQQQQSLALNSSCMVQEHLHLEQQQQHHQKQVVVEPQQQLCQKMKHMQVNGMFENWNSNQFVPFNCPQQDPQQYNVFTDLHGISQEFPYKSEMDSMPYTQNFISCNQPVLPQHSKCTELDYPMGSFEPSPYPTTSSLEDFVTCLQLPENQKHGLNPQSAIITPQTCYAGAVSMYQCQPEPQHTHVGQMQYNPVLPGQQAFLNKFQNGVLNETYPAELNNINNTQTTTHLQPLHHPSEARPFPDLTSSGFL
HSF1 inhib = HSF1 inhibition. NIH3T3-HGL HSE-luciferase, MG132-induced, luminescence 8 h; active compounds read low. actives 0.77% (n = 300,000). activity change, negative = inhibition, % at 7.5 µM (by protocol);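 active = more than half of replicate wells show activity change below -50%, luminescence cut by over half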;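 also: luciferase reports HSF-1 transcriptional activity via heat shock element; 0% = median of DMSO wells and -100% = zero luminescence signal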
GAA850 FXN act = increases GAA850 frataxin promoter reporter activity; HEK293 lucGAA850 FXN promoter luciferase reporter, 24 h; percent of 10 µM SAHA response; activation, % at 6 µM; actives 0.56% (n = 360,000);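 active = activation above the average of all compounds screened plus 3 SD, cutoff fixed separately per campaign, cut at about 7.5% in these data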;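 also: 0% = DMSO wells and 100% = 10 µM SAHA wells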
HSF-1 act = increases HSF-1 driven luciferase reporter signal; NIH3T3-HGL HSF-1 luciferase reporter, MG132, 8 h; 100% = twice DMSO control signal; activation, % at 9 µM; actives 1.7% (n = 300,000); AID 504408;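 active = mean replicate activation of at least 50% with a set share of replicates each reaching 50%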;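 also: 0% = median of the neutral control wells and 100% = twice that signal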
NR0B1 inh = NR0B1 (DAX1) inhibition; HEK293 Gal4-DAX1 luciferase reporter, luminescence; inhibition, % at 6.75 µM; actives 0.99% (n = 340,000);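 active = inhibition above the mean over all tested compounds plus 3 SD, cut at about 4.2% in these data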;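 also: 0% = DAX1-transfected cells with DMSO and 100% = empty-vector control cells with DMSO; inhibition shows as a rise in luminescence from relieved DAX1 repression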
HSP90 refold inh = blocks HSP90-mediated luciferase refolding in reticulocyte lysate; inhibition, % at 5.6 µM; actives 0.91% (n = 290,000); Rabbit reticulocyte lysate, luciferase refolding luminescence, 3 h;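 active = inhibition above the screen-wide mean plus 3 SD, computed separately per campaign, cut at about 16% in these data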;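 also: 0% = DMSO wells and 100% = 60 µM geldanamycin wells; inhibitors lower the luminescence because luciferase stays unfolded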
GAA30 counter = counter-screen for GAA850 frataxin promoter activators: GAA30 promoter activation. activation, % at 6 µM. HEK293 lucGAA30 FXN promoter luciferase, 24 h; DMSO = 0%, 5 µM ipriflavone = 100%. actives 66% (n = 1,900). AID 588350. shares compounds with GAA850 FXN act;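 active = mean activation above the mean of solvent-only control wells plus 3 SD, cut at about 22% in these data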;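 also: counterscreen of GAA850 promoter hits where activity marks nonselective or luminescence artifacts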
GAA850 confirm = confirmation of GAA850 frataxin (FXN) promoter activators; shares compounds with GAA850 FXN act; activation, % at 6 µM; AID 588351; HEK293 lucGAA850 FXN promoter luciferase reporter, 24 h; 100% = activation by SAHA; actives 86% (n = 1,900);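 active = mean activation above a set limit taken from the primary screen, cut at about 8% in these data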;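 also: 0% = DMSO wells and 100% = 10 µM SAHA wells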
An asterisk follows results filed as active; x = not tested or not shown.

SMILES	AHR act	HSF1 inhib	GAA850 FXN act	HSF-1 act	NR0B1 inh	HSP90 refold inh	GAA30 counter	GAA850 confirm
COc1ccc(/C(C)=N/Nc2ccc(C(=O)O)cc2)cc1OC	11.2	-17.3	8.5*	-24.1	0.6	26.1*	93.3*	32.1*
Cc1ccc(N2CC(C(=O)N/N=C/c3c(F)cccc3Cl)CC2=O)cc1 (stereo not given)	7.0	-0.1	1.7	5.9	-0.1	-3.5	x	x
Oc1ccc(-c2csc(Nc3ncccn3)n2)cc1O	x	74.8	15.8*	89.3*	0.2	-3.3	107.9*	45.1*
COCCN(C(=O)c1cc(Cl)nc2ccccc12)c1c(N)n(Cc2ccccc2)c(=O)[nH]c1=O	2.1	x	-0.1	x	0.0	x	x	x
O=C(N/N=C/C(Br)=C/c1ccccc1)NC1CCCCC1	26.6	46.1	9.8*	58.5*	-1.1	0.9	51.4*	21.8*
Cc1cccc(/C=N/NC(=O)c2cccc([N+](=O)[O-])c2)n1	2.0	-6.2	12.2*	8.4	x	1.0	-39.1	11.4*
O=C(CSc1nnnn1-c1ccc(F)cc1)c1ccc(O)c(O)c1	10.7	0.2	11.6*	6.7	-1.6	-6.1	30.9*	17.4*
Cc1cccc(/C=N/NC(=O)c2cccc(Cl)c2)n1	-2.5	18.3	7.6*	31.7	0.6	-2.2	-65.6	-16.1
COc1cc(C(=O)O/N=C2\C=CC(=O)C(C)=C2)cc(OC)c1OC	5.5	26.0	9.2*	42.0	0.2	2.9	35.2*	19.5*
CCCCOc1ccc(C2=NNC(=O)CC2)cc1	2.6	2.7	10.4*	13.9	2.9	-1.2	42.3*	14.8*
CCOC(=O)c1c(NC(=O)c2cccnc2Cl)sc(C(=O)N(C)C)c1C	-1.5	-8.2	10.2*	0.3	-0.9	-3.4	10.2	6.8
Cc1cc(NC(=O)CN(C)S(=O)(=O)c2ccc(-c3ccc(=O)[nH]n3)s2)ccc1Br	4.3	-8.8	1.0	0.9	-0.5	-3.1	x	x
O=C(O)CCCC(=O)Nc1ccccc1SCCS(=O)(=O)c1ccc(Cl)cc1	x	-1.1	0.7	-2.5	-0.5	8.2	x	x
O=[N+]([O-])c1nn(-c2ccc3c(c2)OCCO3)n(O)c1=NCc1ccc(F)cc1Cl	4.2	16.9	9.8*	11.7	1.6	0.9	91.2*	29.6*
COc1ccccc1CN(Cc1cc2c(C)ccc(C)c2[nH]c1=O)Cc1nnnn1Cc1ccco1	7.7	15.2	8.8*	12.7	-0.2	0.3	-2.7	10.5*
CC1(C(=O)Nc2cccc(OC(F)(F)F)c2)Cc2c(-c3ccc4c(c3)OCO4)ccnc2O1 (stereo not given)	x	x	-3.4	x	x	x	x	x
Cc1ccc2nc(SC(C)C(=O)N3CCCCC3)[nH]c2c1 (stereo not given)	42.8	11.6	1.7	9.0	1.2	1.9	x	x
O=C(NC(=S)Nc1ccccn1)c1ccco1	9.0	21.9	7.4	37.9	0.7	3.5	x	x
COc1cc(C(C(=O)NC2CCCC2)N(C(=O)c2snc(C(N)=O)c2N)C2CCCC2)cc(OC)c1OC (stereo not given)	0.6	-5.0	1.4	1.7	-1.4	-6.1	x	x
COc1cccc(C(=O)Nc2ccccc2)c1	9.1	2.5	1.3	30.1	1.9	-0.1	x	x
Cc1cc(C)nc(N2N=C(C(C)(C)C)CC2=O)n1	5.2	x	16.2*	x	0.2	7.0	21.3	8.0*
COc1cc(CC(=O)OCC(=O)Nc2ccc(N(C)C)cc2)cc(OC)c1OC	1.4	x	0.5	x	0.4	x	x	x
Cc1c(-c2ccc(/C=N/NC(=O)C(=O)Nc3ccccc3F)o2)cccc1[N+](=O)[O-]	0.5	-1.0	0.3	2.5	x	1.8	x	x
CC(=O)Nc1cc(-c2ccc(N(C)C)cc2)cn2c(-c3ccc(F)cc3)cnc12	x	x	4.0	x	x	x	x	x
COCc1nc2oc3ccc(C)cc3c(=O)c2cc1C(=O)OC	0.0	7.8	7.9*	10.1	2.6	0.5	119.2*	47.3*
SMILES	AHR act	HSF1 inhib	GAA850 FXN act	HSF-1 act	NR0B1 inh	HSP90 refold inh	GAA30 counter	GAA850 confirm
O=C(Oc1ccc(-c2nnco2)cc1)c1ccco1	-1.2	0.2	0.8	1.9	0.1	x	x	x
COc1cccc(CN2CCC(n3nccc3NC(=O)CCCc3ccccc3)CC2)c1	1.1	-5.2	-2.7	2.9	0.1	-2.0	x	x
COc1ccc(C)cc1S(=O)(=O)N(CC(=O)NC1CCCC1)c1ccc(F)cc1	0.1	2.6	1.6	1.4	-0.5	-5.1	x	x
Cc1ccc(-n2ncc3c2CCCC3NC(=O)CCc2cnccn2)cc1C (stereo not given)	2.3	0.6	1.4	17.9	0.2	-4.4	x	x
O=Nc1ccc(O)c2ncccc12	2.4	9.5	-12.8	26.2	-2.5	7.2	x	x
COc1ccc(C2=Nn3c(nnc3-c3cccnc3)SC2)cc1OC	12.8	-5.7	14.6*	-6.4	1.1	x	31.5*	19.9*
COc1ccc(-c2nc3c(n2O)CCCC3=O)cc1OC	5.0	0.8	0.1	-1.8	0.5	-1.7	x	x
COc1ccc(CCN2C(=O)c3[nH]nc(-c4ccccc4O)c3C2c2ccccc2)cc1OC (stereo not given)	8.9	4.0	13.3*	25.3	-2.6	0.1	7.2	8.9*
O=c1oc(-c2ccc(O)c(O)c2)cc2cccc(O)c12	22.0	x	13.2*	x	3.8	x	129.2*	45.6*
O=[N+]([O-])c1ccc2cc[nH]c2c1	x	x	2.4	x	-1.4	x	x	x
CCc1nnc(NC(=O)CCC(=O)N2CCN(c3cc(Cl)ccc3C)CC2)s1	1.3	11.2	1.8	2.6	-0.4	0.3	x	x
CC(C)(C)c1ccc(NC(=O)COC(=O)C2CCCC2)cc1	0.3	x	1.0	x	0.5	x	x	x
COc1ccccc1-c1ccc2c(c1)C(C)(Cc1cccc(F)c1)C(=O)N2 (stereo not given)	x	x	11.0*	x	x	x	17.1	12.2*
COc1cccc(OC)c1OC(=O)c1ccccc1	x	x	1.5	x	3.4	x	x	x
O=C(OC(C(=O)Nc1ccc(Cl)cc1C(F)(F)F)c1ccccc1)c1c(Cl)cccc1Cl (stereo not given)	-2.2	4.4	11.4*	4.5	0.9	0.1	17.8	10.6*
Cc1ccc(NC(=O)CCCNC(=O)c2ccc(Cl)cc2)c(Br)c1	3.5	8.1	1.1	30.4	-0.5	3.7	x	x
O=C(CCl)Nc1cc(S(=O)(=O)N2CCCCCC2)ccc1Cl	-1.5	14.5	10.8*	34.9	-2.4	-3.0	-10.0	13.8*
CCOC(=O)C1(C)CCN1C(=O)c1cc(-c2ccc(Cl)cc2)oc1C (stereo not given)	x	x	0.2	x	x	x	x	x
